Measured values as given in PubChem BioAssay AID1159580 (chemical genetic matrix, 2015).
About 2,000 (36%) of roughly 5,500 compounds were called active. Inconclusive results (about 18%) are left out. Cut-off read from the data, not from the text of the source: active = normalized growth mostly below about 0.91 (no sharp cut-off); inconclusive = no clear call, values can overlap the other calls; inactive = mostly above about 0.92. Some of the results follow.

Experiment: chemical genetic growth profiling, strain panel (AID 1159580);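 note: tested at 20 µM; growth read once vehicle control cultures reached saturation at 30 °C; 1 = growth at the plate median or of vehicle wells; lower values mean less growth of the strain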
Conditions: growth OD
[1] = S. cerevisiae deletion strains, locus YDL101C, strain DUN1, hits give low values
[2] = S. cerevisiae deletion strains, locus YHR030C, strain SLT2, hits give low values

Measured: normalized growth

CCCCCc1ccc(S(=O)(=O)Nc2cccnc2Oc2ccc(Cl)cc2)cc1
inactive: S. cerevisiae deletion strains, locus YAL013W, strain DEP1, hits give low values 0.988 | S. cerevisiae deletion strains, locus YBR229C, strain ROT2, hits give low values 1 | [1] 0.992 | S. cerevisiae deletion strains, locus YDL134C, strain PPH21, hits give low values 0.994 | S. cerevisiae deletion strains, locus YDR150W, strain NUM1, hits give low values 1 | S. cerevisiae deletion strains, locus YEL061C, strain CIN8, hits give low values 1 | S. cerevisiae deletion strains, locus YGR078C, strain PAC10, hits give low values 1 | [2] 0.965 | S. cerevisiae deletion strains, locus YHR087W, strain rtc3, hits give low values 0.987 | S. cerevisiae deletion strains, locus YJL187C, strain SWE1, hits give low values 0.998 | S. cerevisiae deletion strains, locus YJR043C, strain POL32, hits give low values 0.988 | S. cerevisiae deletion strains, locus YJR075W, strain HOC1, hits give low values 0.964 | S. cerevisiae deletion strains, locus YLR039C, strain RIC1, hits give low values 0.951 | S. cerevisiae deletion strains, locus YLR058C, strain SHM2 (second series), hits give low values 0.994 | S. cerevisiae deletion strains, locus YLR085C, strain ARP6, hits give low values 1 | S. cerevisiae deletion strains, locus YLR262C, strain YPT6, hits give low values 0.951 | S. cerevisiae deletion strains, locus YML094W, strain GIM5, hits give low values 0.998 | S. cerevisiae deletion strains, locus YMR219W, strain ESC1, hits give low values 0.996 | S. cerevisiae deletion strains, locus YMR263W, strain SAP30, hits give low values 0.997 | S. cerevisiae deletion strains, locus YMR307W, strain GAS1, hits give low values 0.992 | S. cerevisiae deletion strains, locus YNL128W, strain TEP1, hits give low values 1.01 | S. cerevisiae deletion strains, locus YNL153C, strain GIM3, hits give low values 1 | S. cerevisiae deletion strains, locus YNL298W, strain CLA4 (second series), hits give low values 1.01 | S. cerevisiae deletion strains, locus YNL322C, strain KRE1, hits give low values 0.995 | S. cerevisiae deletion strains, locus YNR030W, strain Alg12, hits give low values 0.984 | S. cerevisiae deletion strains, locus YOL006C, strain TOP1, hits give low values 0.986 | S. cerevisiae deletion strains, locus YPL055C, strain LGE1, hits give low values 0.989 | S. cerevisiae deletion strains, locus YPL241C, strain CIN2, hits give low values 1.08 | S. cerevisiae deletion strains, locus YPR135W, strain CTF4, hits give low values 1.02 | S. cerevisiae strains, strain wild type, hits give low values 1

CCCCCc1ccc(S(=O)(=O)Nc2ncc(C)cc2Br)cc1
active: [2] 0.568 | S. cerevisiae deletion strains, locus YKL048C, strain ELM1, hits give low values 0.793 | S. cerevisiae deletion strains, locus YLR113W, strain HOG1, hits give low values 0.674 | S. cerevisiae deletion strains, locus YPL256C, strain CLN2, hits give low values 0.792
inactive: S. cerevisiae deletion strains, locus YAR019C, strain CDC15, hits give low values 0.955 | S. cerevisiae deletion strains, locus YBL105C, strain PKC1, hits give low values 0.953 | S. cerevisiae deletion strains, locus YBR135W, strain CKS1, hits give low values 0.942 | S. cerevisiae deletion strains, locus YBR136W, strain MEC1, hits give low values 0.952 | S. cerevisiae deletion strains, locus YBR160W, strain CDC28, hits give low values 0.947 | S. cerevisiae deletion strains, locus YDL017W, strain CDC7, hits give low values 0.953 | S. cerevisiae deletion strains, locus YDL028C, strain MPS1, hits give low values 0.953 | [1] 0.962 | S. cerevisiae deletion strains, locus YDL108W, strain KIN28, hits give low values 0.951 | S. cerevisiae deletion strains, locus YDL132W, strain cdc53, hits give low values 0.962 | S. cerevisiae deletion strains, locus YDL214C, strain PRR2, hits give low values 0.832 | S. cerevisiae deletion strains, locus YDR052C, strain DBF4, hits give low values 0.962 | S. cerevisiae deletion strains, locus YDR054C, strain cdc34, hits give low values 0.945 | S. cerevisiae deletion strains, locus YDR226W, strain ADK1, hits give low values 0.959 | S. cerevisiae deletion strains, locus YDR477W, strain SNF1, hits give low values 0.873 | S. cerevisiae deletion strains, locus YER123W, strain YCK3, hits give low values 0.835 | S. cerevisiae deletion strains, locus YER133W, strain GLC7, hits give low values 0.884 | S. cerevisiae deletion strains, locus YFL009W, strain cdc4, hits give low values 0.957 | S. cerevisiae deletion strains, locus YFL029C, strain CAK1, hits give low values 0.949 | S. cerevisiae deletion strains, locus YFR003C, strain YPI1, hits give low values 0.959 | S. cerevisiae deletion strains, locus YFR019W, strain FAB1, hits give low values 0.939 | S. cerevisiae deletion strains, locus YFR028C, strain CDC14, hits give low values 0.95 | S. cerevisiae deletion strains, locus YGR040W, strain KSS1, hits give low values 0.865 | S. cerevisiae deletion strains, locus YGR052W, strain FMP48, hits give low values 0.847 | S. cerevisiae deletion strains, locus YGR092W, strain DBF2, hits give low values 0.769 | S. cerevisiae deletion strains, locus YHR079C, strain IRE1, hits give low values 0.835 | S. cerevisiae deletion strains, locus YHR082C, strain KSP1, hits give low values 0.857 | S. cerevisiae deletion strains, locus YHR205W, strain SCH9, hits give low values 0.702 | S. cerevisiae deletion strains, locus YIL147C, strain SLN1, hits give low values 0.96 | S. cerevisiae deletion strains, locus YJL095W, strain BCK1, hits give low values 0.789 | S. cerevisiae deletion strains, locus YJL128C, strain PBS2, hits give low values 0.852 | S. cerevisiae deletion strains, locus YJL157C, strain FAR1, hits give low values 0.863 | S. cerevisiae deletion strains, locus YJR016C, strain ILV3, hits give low values 0.96 | S. cerevisiae deletion strains, locus YJR066W, strain TOR1 (second series), hits give low values 0.856 | S. cerevisiae deletion strains, locus YJR066W, strain TOR1, hits give low values 0.906 | S. cerevisiae deletion strains, locus YKL067W, strain YNK1, hits give low values 0.853 | S. cerevisiae deletion strains, locus YKL101W, strain HSL1, hits give low values 0.78 | S. cerevisiae deletion strains, locus YKL193C, strain SDS22, hits give low values 0.964 | S. cerevisiae deletion strains, locus YKL203C, strain TOR2, hits give low values 0.936 | S. cerevisiae deletion strains, locus YLR133W, strain CKI1, hits give low values 0.845 | S. cerevisiae deletion strains, locus YLR403W, strain SFP1, hits give low values 0.779 | S. cerevisiae deletion strains, locus YML070W, strain DAK1, hits give low values 0.78 | S. cerevisiae deletion strains, locus YMR001C, strain CDC5, hits give low values 0.955 | S. cerevisiae deletion strains, locus YMR205C, strain PFK2 (second series), hits give low values 0.836 | S. cerevisiae deletion strains, locus YMR277W, strain FCP1, hits give low values 0.956 | S. cerevisiae deletion strains, locus YNL006W, strain LST8, hits give low values 0.968 | S. cerevisiae deletion strains, locus YNL020C, strain ARK1, hits give low values 0.796 | S. cerevisiae deletion strains, locus YNL161W, strain CBK1, hits give low values 0.961 | S. cerevisiae deletion strains, locus YNL183C, strain NPR1, hits give low values 0.806 | S. cerevisiae deletion strains, locus YNL207W, strain RIO2, hits give low values 0.968 | S. cerevisiae deletion strains, locus YNL222W, strain SSU72, hits give low values 0.951 | S. cerevisiae deletion strains, locus YNL307C, strain MCK1 (second series), hits give low values 0.811 | S. cerevisiae deletion strains, locus YOL078W, strain AVO1, hits give low values 0.95 | S. cerevisiae deletion strains, locus YOL136C, strain PFK27, hits give low values 0.818 | S. cerevisiae deletion strains, locus YOR061W, strain CKA2, hits give low values 0.815 | S. cerevisiae deletion strains, locus YOR119C, strain RIO1, hits give low values 0.893 | S. cerevisiae deletion strains, locus YOR231W, strain MKK1, hits give low values 0.783 | S. cerevisiae deletion strains, locus YOR329C, strain SCD5, hits give low values 0.957 | S. cerevisiae deletion strains, locus YPL031C, strain PHO85, hits give low values 0.882 | S. cerevisiae deletion strains, locus YPL153C, strain RAD53, hits give low values 0.829 | S. cerevisiae deletion strains, locus YPL204W, strain HRR25, hits give low values 0.843 | S. cerevisiae deletion strains, locus YPL209C, strain IPL1, hits give low values 0.955 | S. cerevisiae deletion strains, locus YPR025C, strain CCL1, hits give low values 0.955 | S. cerevisiae deletion strains, locus YPR106W, strain ISR1, hits give low values 0.921 | S. cerevisiae deletion strains, locus YPR111W, strain DBF20, hits give low values 0.903 | S. cerevisiae deletion strains, strain NNK1, hits give low values 0.923 | S. cerevisiae deletion strains, strain TSCII, hits give low values 0.955
